Shown are actives, neighbours in structure and some others; about 2.7% of the full set was active somewhere.
SENP7 block = inhibitors of human SENP7 protease; Q9BQF6; recombinant SENP7, Z-RLRGG-aminoluciferin luminescence, 40 min; inhibition, % at 5 µM; 330,000 tested, 1.5% active; AID 434973;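 active means inhibition above about 50% at the single test dose, limit read from the data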
HSP90 inh = inhibitors of HSP90 luciferase refolding in rabbit reticulocyte lysate; AID 1789; inhibition, % at 5.6 µM; 290,000 tested, 0.91% active; luciferase refolding luminescence, 3 h;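 active means inhibition above the screen-wide mean plus 3 SD, computed separately per campaign, cut at about 16% in these data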;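 further: inhibitors lower the luminescence because luciferase stays unfolded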
SENP6 block = blocks the human protease SENP6; inhibition, % at 10 µM; 330,000 tested, 1.8% active; AID 2599; Recombinant SENP6 catalytic domain, aminoluciferin luminescence;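 active means inhibition above about 50% at the single tested dose, limit read from the data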
SENP8 block-1 = inhibitors of human SENP8 protease | inhibition, % at 10 µM | AID 2540 | Q96LD8 | purified SENP8, Z-RLRGG-aminoluciferin cleavage, luminescence | 330,000 tested, 1.2% active; in the data active means inhibition above about 50%
Target sequence (Q96LD8 whole entry, looked up): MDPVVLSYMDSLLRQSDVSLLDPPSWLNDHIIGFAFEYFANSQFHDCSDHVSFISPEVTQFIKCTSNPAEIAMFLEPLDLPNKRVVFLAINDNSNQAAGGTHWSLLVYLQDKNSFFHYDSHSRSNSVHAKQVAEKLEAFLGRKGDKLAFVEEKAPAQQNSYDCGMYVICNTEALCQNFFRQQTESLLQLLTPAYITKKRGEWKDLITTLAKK
SENP8 block-2 = blocks human SENP8 cleavage of Nedd8 substrate; Q96LD8; recombinant SENP8, Nedd8 substrate fluorescence; inhibition, % at 20 µM; 360,000 tested, 0.64% active; in the data active means inhibition mostly above about 40%, no sharp cut-off; inactive means mostly below about 27%
HSP90 confirm = HSP90 inhibition, confirmation assay. 2,300 tested, 64% active. inhibition, % at 5.9 µM. shares compounds with HSP90 inh. rabbit reticulocyte lysate, luciferase refolding luminescence, 3 h; in the data active means inhibition above about 18%
FLuc counter = counter-screen for HSP90 inhibitors: inhibitors of firefly luciferase | shares compounds with HSP90 inh | purified native firefly luciferase, luminescence | inhibition, % at 5.9 µM | 2,300 tested, 48% active;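 active means inhibition above the mean inhibition of all tested sample wells plus 3 SD, cut at about 10% in these data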
SENP8 conf = human SENP8 inhibition, confirmed; shares compounds with SENP7 block; Recombinant SENP8, Z-RLRGG-aminoluciferin luminescence, 60 min; inhibition, % at 12.5 µM; 6,200 tested, 40% active;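 active means mean inhibition across replicates above about 50%, limit read from the data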
SENP6 conf = human SENP6 inhibition, confirmed; shares compounds with SENP7 block; 6,200 tested, 58% active; recombinant SENP6, Z-RLRGG-aminoluciferin luminescence; inhibition, % at 12.5 µM
SENP7 conf = human SENP7 inhibition, confirmed | shares compounds with SENP7 block | recombinant SENP7, Z-RLRGG-aminoluciferin luminescence, 40 min | inhibition, % at 12.5 µM | 6,200 tested, 69% active | AID 488917
Casp3 SENP sel = caspase-3 inhibition (SENP selectivity assay). shares compounds with SENP7 block. purified caspase-3, Z-DEVD-aminoluciferin luminescence, 60 min. inhibition, % at 12.5 µM. 6,200 tested, 60% active. AID 488918;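 active means mean inhibition above about 50%, limit read from the data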
Target sequence (P42574 28-227 limits assumed): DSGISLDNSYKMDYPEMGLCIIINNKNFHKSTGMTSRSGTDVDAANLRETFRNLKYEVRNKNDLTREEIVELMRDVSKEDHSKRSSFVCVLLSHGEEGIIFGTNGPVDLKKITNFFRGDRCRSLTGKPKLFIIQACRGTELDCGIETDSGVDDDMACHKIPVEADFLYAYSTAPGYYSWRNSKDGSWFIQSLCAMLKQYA
Luc interf = counter-screen for SENP inhibitors: luminescence interference; shares compounds with SENP7 block; AID 488919; Pre-incubated SENP8/Z-RLRGG-aminoluciferin, luciferase luminescence interference; 6,200 tested, 39% active; inhibition, % at 12.5 µM;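 active means mean inhibition above about 50% when retested at one dose, limit read from the data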
Of the large screens only hits and unclear results are named; the others gave an inactive call (follow-up assays come after a bar, where shown).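 How the source made its calls, unless noted: active means mean inhibition above about 50% in the one-dose retest (limit read from the data); inactive means the rest.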

COc1ccc(OC)c(C(=O)NC(CC(N)=O)c2ccc(NCCN3CCCCC3)c([N+](=O)[O-])c2)c1 (stereo not drawn)	none
COc1cccc2oc3cc(C#CC4(O)CCCCC4)ccc3c(=O)c12	SENP7 block 84, HSP90 inh 26, SENP6 block 81, SENP8 block-1 84 | HSP90 confirm 30 | FLuc counter 19 | SENP8 conf 89 | SENP6 conf 89 | SENP7 conf 97 | Casp3 SENP sel 72 | Luc interf 55
Cc1csc(NC(=O)c2ccc(N3CCCC3=O)cc2)n1	SENP7 block 79.1, HSP90 inh 42.2, SENP6 block 77.0, SENP8 block-1 62.8 | HSP90 confirm 77.0 | FLuc counter 68.3 | SENP8 conf inactive | SENP6 conf inactive | SENP7 conf 62.9 | Casp3 SENP sel 84.8 | Luc interf inactive
COc1cccc(NC(=O)c2cc3ccccc3o/c2=N\O)c1	SENP7 block 99.8, HSP90 inh 48.2, SENP6 block 98.5, SENP8 block-1 96.4 | HSP90 confirm 65.6 | FLuc counter 62.9 | SENP8 conf 97.9 | SENP6 conf 98.8 | SENP7 conf 101.3 | Casp3 SENP sel 96.0 | Luc interf 97.3
CC(C)(C)C(=O)Nc1ccc(N=Nc2ccccc2)cc1	SENP7 block 64, HSP90 inh 71 | HSP90 confirm 79 | FLuc counter 74 | SENP8 conf inactive | SENP6 conf 61 | SENP7 conf 91 | Casp3 SENP sel 59 | Luc interf inactive
CN(C)c1ccc(/C=N/NC(=O)c2ccccn2)cc1	SENP7 block 91, HSP90 inh 24, SENP6 block 80, SENP8 block-1 76 | HSP90 confirm 62 | FLuc counter 47 | SENP8 conf inactive | SENP6 conf 85 | SENP7 conf 98 | Casp3 SENP sel 95 | Luc interf 66
O=C(COC(=O)c1cc(Br)ccc1Cl)NC1CC1	none (no result: SENP7 block, SENP6 block, SENP8 block-1)
CCn1c(=O)c(C(=O)NCc2ccccc2Cl)c(O)c2ccccc21	none
Cc1cccc(NC(=O)c2cc3ccccc3oc2=O)c1	SENP7 block 96.9, HSP90 inh 19.6, SENP6 block 87.7, SENP8 block-1 63.9 | HSP90 confirm 32.7 | FLuc counter 13.2 | SENP8 conf inactive | SENP6 conf inactive | SENP7 conf inactive | Casp3 SENP sel inactive | Luc interf inactive
Oc1c(N=Nc2ccccc2)sc2ccccc12	SENP7 block 98.9, HSP90 inh 17.8, SENP6 block 97.8, SENP8 block-1 94.5 | HSP90 confirm 48.4 | FLuc counter 39.1 | SENP8 conf 75.3 | SENP6 conf 98.2 | SENP7 conf 103.1 | Casp3 SENP sel 96.4 | Luc interf inactive
O=C1/C(=C\c2ccc3ccccc3c2)CCCc2ccccc21	none
COC(=O)c1ccc(OCC(O)CNC2CCCC2)cc1 (stereo not drawn)	none
CCCc1nc2nc(C)c(NS(=O)(=O)c3ccc(C(C)(C)C)cc3)c(=O)n2[nH]1	none
O=C(NCCN1CCOCC1)c1ccccc1Cl	none
c1ccc(OCc2nc3ccccc3s2)cc1	SENP7 block 95.3, HSP90 inh 17.1, SENP6 block 92.8, SENP8 block-1 87.6 | HSP90 confirm 24.7 | FLuc counter inactive | SENP8 conf 84.8 | SENP6 conf 95.6 | SENP7 conf 100.6 | Casp3 SENP sel 91.2 | Luc interf 84.2
COc1ccc(O)c(-c2cc(-c3ccccc3Cl)[nH]n2)c1	none

Screens as filed in PubChem.
